Test results from PubChem BioAssay AID493194 (Broad Institute, 2011).
Results with a measured potency or affinity are listed apart. Records with an inconclusive call do not appear. The source made the active and inactive calls.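 Rule for the calls: active = a valid curve of falling signal whose half-effect concentration is at most ten times the top tested dose; inconclusive = flat curve at 30 to 70% inhibition, or poor fit; inactive = signal rise, flat within 30%, or potency beyond limit.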

Target: Scavenger receptor class B member 1 (Mus musculus) (UniProt Q61009)
Test: mouse SR-BI DiI-HDL uptake blockers – ldlA[mSR-BI] cells, fluorescence, cherry pick, dose response (AID 493194);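 note: CHO cells lacking LDL receptor and overexpressing mouse SR-BI; cellular uptake of fluorescently labeled HDL measured as cell fluorescence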
Details: CHO ldlA[mSR-BI] DiI-HDL uptake fluorescence, 3 h; series mostly up to 35 µM

Sequence of Scavenger receptor class B member 1 (Mus musculus) (Q61009 whole entry, looked up): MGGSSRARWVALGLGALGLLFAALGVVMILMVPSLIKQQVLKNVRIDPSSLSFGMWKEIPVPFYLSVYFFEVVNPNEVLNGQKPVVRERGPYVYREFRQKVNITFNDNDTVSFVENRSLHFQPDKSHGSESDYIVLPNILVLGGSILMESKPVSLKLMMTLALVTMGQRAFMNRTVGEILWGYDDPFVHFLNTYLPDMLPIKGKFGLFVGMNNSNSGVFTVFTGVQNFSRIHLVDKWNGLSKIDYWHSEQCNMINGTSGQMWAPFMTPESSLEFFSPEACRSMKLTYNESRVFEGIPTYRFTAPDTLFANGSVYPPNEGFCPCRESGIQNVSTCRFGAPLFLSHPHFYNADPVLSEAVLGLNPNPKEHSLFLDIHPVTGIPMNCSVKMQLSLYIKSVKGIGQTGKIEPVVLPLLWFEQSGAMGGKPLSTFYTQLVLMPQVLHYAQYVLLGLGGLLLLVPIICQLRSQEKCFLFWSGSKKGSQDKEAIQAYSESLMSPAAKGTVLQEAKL

outcome, inactive:
COc1ccc(N2C(=O)C3C(C2=O)C3(c2ccccc2)c2ccccc2)cc1 (stereo not drawn)
COC(=O)c1[nH]c2c(c1C)C(=O)CC(c1cccs1)C2 (stereo not drawn)
CCOC(=O)C1=CN(c2cccc(F)c2)C=C(C(=O)OCC)C1c1cc(OC)c(O)c([N+](=O)[O-])c1
CCCC(=O)Nc1ccc(Cl)c(NC(=O)c2cccc(OC)c2)c1
Cc1sc(NC(=O)CN2CCOCC2)nc1-c1ccc2c(c1)CCN2S(=O)(=O)c1ccccc1
O=C(Nc1ncc(Cc2cccc(C(F)(F)F)c2)s1)c1ccc(-c2cccc([N+](=O)[O-])c2)o1
Cc1cccc(N2CCN(C(=O)CN(C)S(=O)(=O)c3ccc4c(c3)CCC(=O)N4)CC2)c1C
CCOC(=O)C(C)(C)Sc1nc2c(cnn2-c2ccc(F)cc2)c(=O)[nH]1
COc1ccc(-c2nnn(CC(=O)N(C3CCCCC3)C(C)C(=O)NC3CCCC3)n2)cc1OC (stereo not drawn)
CCOc1ccc(C(=O)Nc2ccc(S(=O)(=O)N3C[C@@H]4C[C@@H](C3)c3cccc(=O)n3C4)cc2)cc1
CC(=O)c1ccc(N2CCN(C(=O)c3cc(-c4cccnc4)nc4ccc(Br)cc34)CC2)cc1
O=C(Nc1ccccc1)c1ccc2c(c1)CCN2S(=O)(=O)c1ccccc1
CCOC(=O)C1CCCN(S(=O)(=O)NC[C@H]2O[C@@H](n3cnc4c(N)ncnc43)[C@H](O)[C@@H]2O)C1 (stereo partly drawn)
CC(C)[C@H](NC(=O)c1ccco1)C(=O)OCC(=O)c1ccc2c(c1)NC(=O)CO2
CC(C(=O)NCc1ccccc1)N(Cc1ccccc1Cl)C(=O)c1snc(C(N)=O)c1N (stereo not drawn)
COc1cccc(-c2csc(N3CCN(C(=O)NC45CC6CC(CC(C6)C4)C5)CC3)n2)c1
Cc1cccc(NC(=O)N2C3CCCC2CC(NC(=O)C(C)(C)C)C3)c1 (stereo not drawn)
O=C(Cc1cccs1)NCCSc1c(-c2ccc(Cl)cc2)[nH]c2ccccc12
O=C(NCC1CCCO1)c1ccc2c(c1)N(Cc1ccc(F)cc1Cl)C(=O)CS2 (stereo not drawn)
COC(=O)/C=C/c1ccc2c(c1)S(=O)(=O)N(c1cccc(OC)c1)[C@H]2CC(=O)OC
CC(=O)c1cc(C#N)c(SCc2ccccc2C#N)nc1C
CC[C@]12c3[nH]c4cc(-c5ccco5)ccc4c3CCN1C(=O)[C@@H](CC(=O)NCc1ccc(OC)c(OC)c1)C[C@@H]2C(=O)N1CCN(C(=O)c2ccco2)CC1
COc1ccc(OC)c(CCNC(=O)c2ccc(NC3=NC4CS(=O)(=O)CC4S3)cc2)c1 (stereo not drawn)
COc1ccccc1-n1cnc2cc(NCc3ccco3)ccc21
Cc1cc(C)cc(N(CCC#N)C(=O)COC(=O)CCc2c[nH]c3ccccc23)c1
Cc1cc(C)cc(N2CN=C3SCC(=O)N3C2)c1
O=C(NC1CCCCC1)C(c1ccc2ncccc2c1)N(Cc1ccco1)C(=O)c1ccc2c(c1)OCCO2 (stereo not drawn)
COc1ccc(C)cc1N(CC(=O)NC1CCCC1)C(=O)Cn1nnc(-c2ccc(C)o2)n1
Cc1cccc(Nc2ccccc2C(=O)OCC(=O)N(C)C2CCS(=O)(=O)C2)c1C (stereo not drawn)
Cc1ccc(-c2cc(C(=O)Nc3ccc(S(=O)(=O)Nc4onc(C)c4C)cc3)[nH]n2)c(O)c1
COCCNC(=O)c1ccc(CS(=O)(=O)c2cccc(C(F)(F)F)c2)o1
COCCN(C(=O)COC(=O)c1ccccc1Nc1ccccc1)c1c(N)n(Cc2ccccc2)c(=O)[nH]c1=O
O=C(Nc1ccc(-c2nc3ccccc3o2)c(O)c1)c1cc(-n2cnnc2)ccc1Cl
O=C(O)c1cc(N2C(=O)C=CC2=O)cc(N2C(=O)C=CC2=O)c1
O=C(NNc1c(F)c(F)cc(F)c1F)C1CCN(S(=O)(=O)c2ccccc2F)CC1
O=C(Nc1ccccc1)NC1CC2CCC(C1)N2Cc1nnnn1Cc1ccc2c(c1)OCO2 (stereo not drawn)
O=C(N[C@@H]1C/C=C\C[C@@H](CC(=O)N(CCO)Cc2ccccc2)C(=O)NCCOC1=O)OCC1c2ccccc2-c2ccccc21
CCOC(=O)Nc1cccc(NC(=O)c2cc(OC)cc(OC)c2)c1
